Inhibition data for 62 molecules are collected here from PubChem BioAssay AID1220 (Sanford-Burnham Center for Chemical Genomics, 2008).

Among all 190,000 compounds or so, about 1,300 (0.68%) were called active. What follows is part of a selection rich in actives, with near analogues and random picks from the rest. Values without a mark were called inactive. No stated cut-off is given here; in the data, active means inhibition above about 50%; inactive means the rest.

For this assay, the target named is Mannose-6-phosphate isomerase (Homo sapiens) (UniProt P34949). The experiment in a line: human PMI inhibitors, high substrate, primary screen, biochemical, fluorescence intensity, high mannose 6-phosphate (AID 1220). To be noted: recombinant PMI enzyme, coupled fluorescence intensity; at 20 µM; hits give high values.
Mannose-6-phosphate isomerase (Homo sapiens), sequence (P34949 whole entry, looked up): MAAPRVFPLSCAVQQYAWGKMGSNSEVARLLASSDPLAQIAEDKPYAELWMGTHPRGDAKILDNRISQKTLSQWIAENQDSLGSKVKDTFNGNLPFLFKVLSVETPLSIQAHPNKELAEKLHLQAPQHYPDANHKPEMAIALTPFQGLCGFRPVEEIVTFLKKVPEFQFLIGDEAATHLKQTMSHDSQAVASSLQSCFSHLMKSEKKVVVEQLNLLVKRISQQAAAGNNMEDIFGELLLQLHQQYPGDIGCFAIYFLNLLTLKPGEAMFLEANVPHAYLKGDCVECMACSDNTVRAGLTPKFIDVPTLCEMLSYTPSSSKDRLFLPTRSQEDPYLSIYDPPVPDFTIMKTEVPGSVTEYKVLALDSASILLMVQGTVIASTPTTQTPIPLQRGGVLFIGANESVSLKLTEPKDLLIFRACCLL
Regarding `Nc1nc(SCC(=O)NCC2CCCO2)n[nH]1` (configuration not stated), the inhibition is 5.9%.

With `Oc1ccc2ccccc2c1C1Nc2cccc3cccc(c23)N1`, the inhibition is 10.6%.

On to `Cc1ccc(O)c(CNc2cccc3cccnc23)c1`, for which the inhibition was 63.8% (active).

Regarding `Cc1nc2cc(C)c(C)cc2s1`, the inhibition is -8.8%.

As for `COc1cc(SC)ccc1C(=O)Nc1ccc(Cl)cn1`, the inhibition is 2.4%.

For the molecule `Cc1cc(C)c(O)c(N)c1`, the inhibition is 61.3% (active).

Take `Cc1ccccc1CSCCC(=O)NCCc1ccccc1`: the inhibition is -6.4%.

Consider `CCOC(=O)c1c(/N=C/c2cc(C)ccc2O)sc2c1CCN(C)C2`, for which the inhibition was -5.7%.

For the molecule `Cc1cc(N2CCN(C)CC2)nc2ccc(NC(=S)N3CCCCC3)cc12`, the inhibition was 53.5% (active).

Take `CC(C)(C)NCc1cc2ccccc2[nH]c1=O`: the inhibition was 6.8%.

Turning to `CCOC(=O)c1c(C)oc2cc(Br)c(OC(=O)N3CCOCC3)cc12`, the inhibition was 11.1%.

Take `CC(=C/c1ccco1)/C=N/NC(=O)c1nnn(-c2nonc2N)c1CN(C)C`: the inhibition was 59.6% (active).

Regarding `Cn1c(SCC(=O)Nc2cccc3ccccc23)nc(O)cc1=O`, the inhibition was 26.1%.

Take `Nc1cc2c(cc1[N+](=O)[O-])OCCO2`: the inhibition is 7.1%.

In the case of `O=C(COC(=O)COc1cccc(Br)c1)Nc1c(Cl)cccc1Cl`, the inhibition was 4.6%.

With `COc1cccc(CNC(=O)CCC2CCCN(C(=O)CCC(F)(F)F)C2)c1` (configuration not stated), the inhibition was 7.7%.

On to `Cc1ccc(Oc2nc(-c3cccnc3)nc3ccccc23)c([N+](=O)[O-])n1`, for which the inhibition was 8.5%.

On to `Cc1[nH]c2ccccc2c1/C=N/NC(=O)Nc1ccccc1`, for which the inhibition is -7.2%.

Turning to `COc1ccc(Cc2nc(-c3ccc(-n4cccc4)cc3)no2)cc1`, the inhibition is -0.1%.

For `Cn1ncc(N=Cc2c(O)ccc3ccccc23)c1C(=O)Nc1cccc(Cl)c1`, the inhibition was 64% (active).

Take `COc1ccc(-c2oc3ncnc(N)c3c2-c2ccccc2)cc1`: the inhibition was 5.7%.

Take `COC(=O)c1ccc(NC(=S)Nc2ccc(O)cc2)cc1`: the inhibition is -3.3%.

Take `COc1ccc(/C=C/C(=O)OCCCN(C)C)cc1`: the inhibition was -6.3%.

On to `Cc1nc2ccc(C(C(F)(F)F)(C(F)(F)F)C(F)(F)F)cc2[nH]1`, for which the inhibition was 14.4%.

For `CCCCCNCc1cccn1C`, the inhibition is -9.2%.

`COc1cc(/C=N/NC(=O)c2cc(C)n(-c3ccc(F)cc3)c2C)cc(OC)c1O`: the inhibition is 51.9% (active).

On to `CCc1ccccc1NC1Nc2cc(C)nn2S1` (configuration not stated), for which the inhibition is 27.6%.

Take `O=C(CSC1=NCCS1)Nc1cccc2ccccc12`: the inhibition was 2.9%.

As to `Cc1oc(C(C)(C)C)c(CN2CCOCC2)c1C(=O)O`, the inhibition is -2.9%.

In the case of `CCOc1cc(C(c2c(C)[nH][nH]c2=O)c2c(C)[nH][nH]c2=O)ccc1O`, the inhibition was 49.7%.

In the case of `Cc1cc(S(=O)(=O)Nc2ccc(N(C)C)cc2)c(C)s1`, the inhibition is 10.9%.

With `O=C(CN(C(=O)Cn1nnc(-c2ccccc2F)n1)c1cccc2c1CCCC2)NCc1ccccc1`, the inhibition is 28.1%.

For `COc1ccc(C(C)C)cc1S(=O)(=O)N1CCN(c2ccccc2)CC1`, the inhibition was 6.8%.

Take `O=C(c1ccc2c3c(cccc13)CC2)C1CCCN(Cc2ccncc2)C1` (configuration not stated): the inhibition is -2.1%.

On to `C#Cc1ccc([C@H]2C=C(C(=O)O)O[C@@H](OCc3ccc(CO)cc3)C2)cc1`, for which the inhibition is 9.9%.

In the case of `COc1cc(C(Nc2ccccn2)c2ccc3ccc(C)nc3c2O)cc(OC)c1O` (configuration not stated), the inhibition was 62.2% (active).

As to `Clc1cc(Cl)cc(C2=NCCC(c3ccccc3)O2)c1` (configuration not stated), the inhibition was 15.6%.

In the case of `CCOC(=O)c1cc(CC)sc1/N=C/C1=C(O)CC(C)(C)CC1=O`, the inhibition was 7.3%.

Consider `Cc1ccsc1/C=N/NC(=O)c1cc(-c2ccncc2)nc2ccccc12`, for which the inhibition is -9.2%.

With `CN(Cc1ccc(F)cc1)C(=O)CCc1nnc(-c2ccccc2)o1`, the inhibition is -0.8%.

As for `COc1ccc(/C=C/C(=O)c2ccoc2)cc1`, the inhibition is 3.7%.

For `S=C1NCCOCCOCCNC(=S)N2CCOCCOCCN1CCOCCOCC2`, the inhibition was 11.7%.

In the case of `CC(=O)NC(CCS(C)(=O)=O)C(=O)Nc1ccccc1C` (configuration not stated), the inhibition is 3.2%.

In the case of `CC1(C)CC(=O)C(C=Nc2ccc3[nH]ncc3c2)=C(O)C1`, the inhibition is 38.6%.

Regarding `O=C(NCCC1=CCCCC1)C(=O)NCC(c1ccco1)N1CCN(c2ccc(F)cc2)CC1` (configuration not stated), the inhibition is 2.7%.

With `CCCN1C(=O)/C(=C\C=C2/C=CN(CC)c3ccccc32)SC1=S`, the inhibition was 65.3% (active).

Take `CCN(CC)c1ccc(NC(=O)c2ccccc2)cc1S(=O)(=O)Nc1ccccc1OC`: the inhibition is 9.4%.

With `CCOc1cc(-c2cc(N)n[nH]2)cc(OCC)c1OCC`, the inhibition was 61.2% (active).

As for `Cc1ccc(NC(=O)CSc2nnc(C(F)(F)F)n2C)cc1[N+](=O)[O-]`, the inhibition is 2.1%.

On to `O=C(CSc1ncn(-c2ccccc2)n1)Nc1nncs1`, for which the inhibition is 5.2%.

As to `Cc1[nH]c2ccccc2c1/C=C/C(=O)c1ccccc1`, the inhibition was 3.9%.

Turning to `CCCC(=O)Nc1cc(Cl)ccc1C`, the inhibition is -0.2%.

For `Clc1ccc(-c2ccc(C=Nc3ccc(N4CCOCC4)cc3)o2)cc1`, the inhibition was 24.7%.

`Cc1cc(N2CCN(C)CC2)nc2ccc(NC(=S)N3CCN(c4ccc(Cl)cc4)CC3)cc12`: the inhibition was 41.7%.

`CN1CSC2=C(C#N)C(c3cccc(OCc4ccccc4)c3)CC(=O)N2C1` (configuration not stated): the inhibition is 59.9% (active).

As to `COCCCNC(=O)CCCCCNS(=O)(=O)c1ccc(Br)cc1`, the inhibition was -6.2%.

On to `Cc1nc(C#N)c(N/N=C/c2c(F)cccc2Cl)o1`, for which the inhibition is 53.3% (active).

Turning to `O=C(Nc1cccc(NC(=O)c2cccnc2)c1)c1cccnc1`, the inhibition is 7.6%.

For `CCOc1ccc(C(C)NC(=O)CCC(=O)O)cc1` (configuration not stated), the inhibition was 1.9%.

For the molecule `CN(C)c1cc2c(c(N(C)C)c1)C(=O)c1ccccc1C2=O`, the inhibition was 50.3% (active).

On to `CCc1nn(CC(=O)Nc2ccc(Br)c(C)c2)c(=N)s1`, for which the inhibition is -9.2%.

Consider `Cc1ccc(-n2c(=S)[nH]c3sc4c(c3c2=O)CCc2ccccc2-4)cc1`, for which the inhibition is 24.1%.

Usually inhibition stands for the change of the read-out against control, counted positive when it falls.
